# Screens from PubChem BioAssay.
# Rows were chosen to be rich in hits. Some 19% of all compounds tested hit in one or more screens of this group.
# TGFb inhibitor = TGF-b pathway inhibition. Potency, µM (top dose mostly 46.1 µM), for inactives: at the highest dose activity, negative = inhibition, usual class: inhibitors. HepG2 CAGA-GFP TGF-b/SMAD3 reporter, GFP fluorescence, 18 h; TGF-beta stimulated, 500 pg/mL final. AID 588855. hit rate 1.2% among 410,000; also: potency is read from the fitted curve at half-maximal effect; % is scaled to controls: 0 for no effect and ±100 for the full control effect; nearly all actives have a fitted effect of over 65% in size
#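 Inhibition of TGF-beta-driven CAGA-GFP reporter expression in HEPG2 cells is measured by cellular GFP fluorescence after 18 h stimulation with 500 pg/mL recombinant TGF-beta in 1% FBS medium at 37 degrees C.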
# DT40 TDP1 CPT = growth inhibition of DT40 Tdp1-/-;hTDP1 cells with camptothecin (screen for TDP1 inhibitors). chicken DT40 Tdp1-/-;hTDP1 cells + 20 nM CPT, ATP luminescence, 48 h. hit rate 12% among 420,000. Potency, µM (doses to about 46.2 µM), for inactives: at the top dose activity change, negative = growth inhibition, hits mostly inhibitors. AID 686979; also: potency is read from the fitted curve at half-maximal effect; % is scaled to controls: 0 for no effect and ±100 for the full control effect; nearly all actives have a fitted effect of over 55% in size
#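 Chicken DT40 Tdp1-/- cells complemented with human TDP1, 400 cells/well, exposed to compounds plus 20 nM camptothecin for at least 48 h at 37 C; viability read as ATP content by CellTiter-Glo luminescence.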
# IL-1B inflam inh = blocks inflammasome-driven IL-1 beta release. hit rate 4.7% among 360,000. activity change, % at 57.5 µM. THP-1 LPS/ATP IL-1B secretion, AlphaLISA, 16 h; stronger effect = lower value; in the data active = activity change below about -50%; inconclusive = mostly about -30% to -49%; also: % is scaled to controls: 0 for no effect and ±100 for the full control effect
#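 Secreted IL-1B measured by AlphaLISA bead assay after 16 h compound exposure of THP-1 cells; compounds (final up to 57.5 uM) added 1 h before LPS (250 ng/mL) and ATP (1.25 mM) stimulation; lower signal means less secretion.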
# DT40 TDP1 no CPT = qHTS for Inhibitors of human tyrosyl-DNA phosphodiesterase 1 (TDP1): qHTS in cells in absence of CPT; Potency, µM (doses to about 46.2 µM), without a hit: at the highest dose activity change, negative = growth inhibition, actives largely listed as inhibitors; hit rate 15% among 420,000; DT40 Tdp1-/- hTDP1 cells, no CPT, ATP luminescence, 48 h; also: potency is read from the fitted curve at half-maximal effect; % is scaled to controls: 0 for no effect and ±100 for the full control effect; nearly all actives have a fitted effect of over 55% in size
#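 Camptothecin absent (DMSO only). Human TDP1-complemented DT40 knockout cells, 400 cells/well, 37 °C for minimum 48 hr; ATP measured via CellTiter-Glo, 30 min dark incubation, luminescence.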
# HepG2 viability = kills HepG2 cells in TGF-b inhibitor counter-screen | HepG2 CAGA-GFP viability, ATP luminescence, 18 h | Potency, µM (doses to about 46.1 µM), for inactives: at the top dose activity change, negative = cytotoxicity, actives largely listed as cytotoxic | AID 588856 | hit rate 0.76% among 410,000; also: potency is read from the fitted curve at half-maximal effect
#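 HepG2 CAGA-GFP cells (1000/well, DMEM with 1% FBS) received compound, then TGF-beta at 500 pg/mL final, and were incubated 18 hours at 37 degrees C. Viability was read by CellTiter-Glo luminescence. Media-only wells were set as complete cell-killing and DMSO as no toxicity.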
# TDP1 inh = TDP1 (human) enzyme inhibition; recombinant TDP1, AlphaScreen DNA substrate cleavage; Potency, µM (top dose mostly 130 µM), inactives show top-dose activity change, negative = inhibition, actives largely listed as inhibitors; hit rate 0.28% among 350,000; AID 485290; also: potency is read from the fitted curve at half-maximal effect; % is scaled to controls: 0 for no effect and ±100 for the full control effect; nearly all actives have a fitted effect of over 40% in size
# Target sequence (Q9NUW8 whole entry, looked up): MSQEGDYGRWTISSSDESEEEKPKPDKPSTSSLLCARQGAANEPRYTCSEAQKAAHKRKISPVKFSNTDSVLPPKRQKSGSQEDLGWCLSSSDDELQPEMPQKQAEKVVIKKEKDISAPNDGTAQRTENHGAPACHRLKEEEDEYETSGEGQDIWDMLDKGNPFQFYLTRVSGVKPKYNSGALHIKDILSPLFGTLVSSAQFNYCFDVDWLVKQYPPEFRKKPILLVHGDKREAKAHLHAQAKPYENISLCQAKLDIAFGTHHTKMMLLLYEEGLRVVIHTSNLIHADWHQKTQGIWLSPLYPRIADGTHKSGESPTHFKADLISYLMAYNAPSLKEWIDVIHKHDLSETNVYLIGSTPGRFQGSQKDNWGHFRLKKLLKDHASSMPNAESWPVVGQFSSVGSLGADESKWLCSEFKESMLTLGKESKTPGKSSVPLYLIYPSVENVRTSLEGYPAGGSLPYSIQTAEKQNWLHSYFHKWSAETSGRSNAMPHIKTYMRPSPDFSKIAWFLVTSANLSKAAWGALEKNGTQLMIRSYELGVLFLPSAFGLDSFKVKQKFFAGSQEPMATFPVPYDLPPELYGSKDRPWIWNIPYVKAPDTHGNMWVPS
#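 AlphaScreen read-out: signal falls as enzyme removes the 3' tyrosine-FITC from a 5'-biotinylated DNA oligo (15 nM, 5 min, RT). Enzyme was E. coli-made recombinant Tdp1 at 1 nM, exposed to compound for 15 min beforehand; beads 10 ug/ml, 10 min.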
# Numbers without * were called inactive; u = inconclusive; x = no result shown; [ ] = remark or other dose. Unless noted, calls follow the shape of the dose curve; as a rule, active = well fitted curve in the direction sought with a large enough effect; inconclusive = small, poorly fitted or top-dose-only effect, or another doubt; inactive = no such curve, though single readings can be large; an effect the other way counts as inactive or inconclusive.
SMILES,TGFb inhibitor,DT40 TDP1 CPT,IL-1B inflam inh,DT40 TDP1 no CPT,HepG2 viability,TDP1 inh
CN(C)S(=O)(=O)c1ccc(C(=O)NCCS(=O)(=O)N2CCN(c3ccccc3)CC2)cc1,0%,-25%,x,u,-20%,-1%
O=C(NCCCN1CCCC1)[C@H](CSCc1ccccc1)N1Cc2ccccc2C1=O,3%,u,-30,29µM*,-36%,x
Cc1csc(SCC(=O)N2CCOc3ccc(C(O)C4CCCCC4)cc3C2)n1 (stereo not given),x,u,x,21µM*,x,x
O=C(CSc1nnc(COc2ccc(Cl)cc2)o1)N1c2ccccc2CCc2ccccc21,-9%,u,u,15µM*,1%,3%
CCCCCCNc1nc(-c2ccc(OC)cc2)c(CCC(=O)O)s1,1%,-18%,6,-2%,11%,3%
CC(=O)c1c(C)[nH]c(C(=O)OCc2ccc([N+](=O)[O-])cc2)c1C,-10%,u,20,u,-10%,10%
Cc1ccc(N(CCC#N)C(=O)CSc2nc3ccccc3c(=O)[nH]2)cc1,-3%,u,17,1%,-14%,0%[56.1 µM]
CSc1ccc(CCNC(=O)CN2C(=O)c3cccnc3Oc3ccc(C)cc32)cc1,-8%,u,-18,29µM*,-14%,7%
c1ccc(Cn2c(Cn3c(-c4cnccn4)nc4ccccc43)nc3ccccc32)cc1,x,26µM*,-14,u,x,x
CC(C)C(=O)Nc1nc2c(ncn2C2CC(O)C(CO)O2)c(=O)[nH]1 (stereo not given),-13%,-28%,-11,u,-5%,3%
CCCCOc1ccc(N=Cc2ccc[nH]2)cc1,19%,5%,-5,-3%,3%,x
CCN(C(=O)c1nn(-c2ccc(OC)c(Cl)c2)c(=O)c2c1c1ccccc1n2C)c1cccc(C(F)(F)F)c1,-2%,u,x,u,-14%,2%
COc1ccc([C@H]2CN(c3ccc(OC)cc3)C(=O)[C@@H]2CC(=O)Nc2ccccc2)cc1,10%,-17%,u,13µM*,-28%,x
COc1cc([N+](=O)[O-])ccc1NC(=O)Nc1nc2c(s1)CCCC2,5%,-4%,-14,-26%,11%,-2%
CCCCOc1ccc(C(=O)Nc2cc(-c3cn4cccnc4n3)ccc2OC)cc1,-23%,-19%,x,-3%,-20%,2%
CC1(C)CC2CC(C)(CN2C(=S)NC(=O)c2ccccc2Cl)C1 (stereo not given),4%,u,17,18µM*,-32%,5%
CCOC(=O)N1CCC(NC(=O)c2ccc3c(c2)N(Cc2ccc(F)cc2)C(=O)c2ccccc2S3(=O)=O)CC1,x,u,x,u,-22%,8%
COc1ccc(C)c2sc(N(CCN(C)C)C(=O)/C=C/c3cccs3)nc12,u,u,-71*,u,11µM*,7%
O=C1c2ccc(O)c(O)c2C(=O)c2c(O)ccc(O)c21,x,10µM*,x,u,x,x
COc1cccc(/C(C)=N/NS(=O)(=O)c2ccc(Cl)cc2)c1,-7%,3%,26,4%,-6%,0%
O=C(Nc1cccc(Br)c1)c1ccc2c(c1)SC1=NS(=O)(=O)CCN12,18%,23µM*,-62*,29µM*,-14%,0%
Oc1ccc(C[C@@H](CN2CCC[C@@H]2CN2C(=S)NC[C@@H]2Cc2ccccc2)N2C[C@H](Cc3ccccc3)N(CCc3ccccc3)C2=S)cc1,-6%,16µM*,-17,18µM*,-51%,x
COCCN1CCN(C(=O)c2cnn(-c3nccc(-c4ccccc4F)n3)c2-c2ccco2)CC1,x,10%[9.04 µM],x,-15%,x,x
